# Data taken from PubChem BioAssay (NCI).
# The panel holds about 83,000 compounds, 20% with a hit somewhere; the sample as a whole holds those more often.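 Each cell line was grown in a 96-well plate and treated with one concentration of compound for 48 hours. Values below 10 were considered active.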 Unmarked numbers belong to inactive results. Activity calls are given as the source filed them.
# Tested on: MDA-MB-468 breast
# Assay: NCI-60 one-dose screen, 48 h (100 = growth as untreated, 0 = no growth, -100 = all killed)
# Conditions: 10 µM unless noted
row,SMILES,growth
1,CCCCCCCCCCCCNC(=O)N[C@H](C(=O)N[C@H]1/C=C/CCNC(=O)/C=C/[C@H](C)NC1=O)C(C)C,-66.6% (active)
2,Nc1c(C(=O)Nc2cccc3cnccc23)sc2nc3c(cc12)C(=O)CCC3,47.9%
3,O=C(Nc1ccc(F)cc1)Nc1ccccc1CNc1nc(Nc2ccc(OCCN3CCCC3)cc2)ncc1Cl,-44.1% (active)
4,O=[N+]([O-])c1cc2c(cc1Br)C1C(C3C2C(Cl)(Cl)C(Cl)=C(Cl)C3(Cl)Cl)C(Cl)(Cl)C(Cl)=C(Cl)C1(Cl)Cl (centres undefined),95.7%
5,Cc1cc(Nc2ccc(C)c(Cl)c2)n2nc(C(F)(F)F)nc2n1,36.5%
6,N=C(N)c1ccc(OCCSCCOc2ccc(C(=N)N)cc2)cc1,40.1%
7,O=C(Nc1ccc(Br)cc1)C1=NCCCCN1,97.6%
8,NS(=O)(=O)c1ccc(Nc2nc(Nc3ccccc3)nc(-n3nc(-c4ccccc4)cc3-c3ccccc3)n2)cc1,11.7%
9,COc1ccc(NC(=O)CSc2nc(C)c(C(C)=O)n2-c2ccc(Cl)cc2)cc1,98.8%
10,N#Cc1nc(-c2ccccc2)oc1S(=O)(=O)N1CCOCC1,71.2%
11,C[C@H]1[C@H](C)CC[C@]2(CO)CC[C@]3(C)C(=CC[C@@H]4[C@@]5(C)Cc6c([nH]c7ccccc67)C(C)(C)[C@@H]5CC[C@]43C)[C@H]12,77.8%
12,CC(C)CCSc1nc(N)nc2nc[nH]c12,103%
13,Cc1cc2c(C(C)C)c(O)c(O)c(C=NCc3ccoc3)c2c(O)c1-c1c(C)cc2c(C(C)C)c(O)c(O)c(C=NCc3ccco3)c2c1O,61%
14,Cc1[nH]n(-c2ccccc2)c2nc3nncc3c(-c3ccc(Cl)cc3)c12,95.1%
15,CN(C)Cc1ccc(O)c(C(=O)O)c1,106%
16,Cc1nc2ccccc2c(/C=C/c2ccc(Cl)cc2)c1C(=O)/C=C/c1ccc(Cl)cc1,-50.9% (active)
17,Cc1ncc(CO)c(C(=O)O)c1O,108%
18,O=C(O)CCCCSCCCCC(=O)O,95.3%
19,c1csc(-c2cn3nc(-c4c[nH]c5ccccc45)sc3n2)c1,19.4%
20,CCc1ccc(C(c2ccc(CC)cc2)C(Cl)(Cl)CCl)cc1,95.8%
21,Cn1c2ccccc2c2nn(Cc3ccccc3)c(=O)nc21,106%
22,CC12OC(CC(O)C1O)n1c3ccccc3c3c4c(c5c6ccccc6n2c5c31)C(=O)N(CCN1CCOCC1)C4=O (centres undefined),-30.4% (active)
23,COc1cc(-c2c(C#N)c(-c3cccs3)nc3c2c(-c2ccccc2)nn3-c2ccccc2)ccc1O,95.4%
24,COc1ccc(-c2nc(Cl)c3c(C)nn(-c4ccc(F)cc4)c3n2)cc1,105%
25,N=C(N)c1ccc(-c2ccc(-c3cncc4ccccc34)s2)cc1F,-90.6% (active)
26,CCOc1cc(Br)c(C(C)NC(=O)c2cccc(OC)c2)cc1OCC (centres undefined),52.6%
27,O=C([C@H]1C[C@H]1c1ccc(S(F)(F)(F)(F)F)cc1)N1CCN(c2cc(Cl)ccc2C(F)(F)F)CC1,58.9%
28,Cc1cc(C)c2c(n1)sc1c(Nc3ccc(Cl)cc3)ncnc12,19%
29,COc1ccc2c(c1)C(C)Cc1c(ncnc1-n1c(C)nc3ccccc31)N2C (centres undefined),26.2%
